# Reference: PubChem BioAssay AID588358 (NMMLSC, 2011)
# About 1,500 (0.48%) of roughly 310,000 compounds were called active.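 Rule for the calls: active = binding more than 3 SD below its plate's average and above zero; inconclusive = below that plate limit but binding exactly zero; inactive = the rest.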 For the sample, actives were picked, then their nearest neighbours and some compounds at random.
# Target: Desmoglein-3 (Homo sapiens) (UniProt P32926)
# Experiment: blockers of anti-DSG3 scFv binding – biochemical, bead-based, flow cytometry, scFv-GFP, primary screen (AID 588358);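 note: hits lower antibody fragment binding to DSG3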
# Settings: DSG3-coupled beads, at 10 µM, stronger effect = lower value
# Chain of Desmoglein-3 (Homo sapiens) (P32926 whole entry, looked up, the tested form may be a part): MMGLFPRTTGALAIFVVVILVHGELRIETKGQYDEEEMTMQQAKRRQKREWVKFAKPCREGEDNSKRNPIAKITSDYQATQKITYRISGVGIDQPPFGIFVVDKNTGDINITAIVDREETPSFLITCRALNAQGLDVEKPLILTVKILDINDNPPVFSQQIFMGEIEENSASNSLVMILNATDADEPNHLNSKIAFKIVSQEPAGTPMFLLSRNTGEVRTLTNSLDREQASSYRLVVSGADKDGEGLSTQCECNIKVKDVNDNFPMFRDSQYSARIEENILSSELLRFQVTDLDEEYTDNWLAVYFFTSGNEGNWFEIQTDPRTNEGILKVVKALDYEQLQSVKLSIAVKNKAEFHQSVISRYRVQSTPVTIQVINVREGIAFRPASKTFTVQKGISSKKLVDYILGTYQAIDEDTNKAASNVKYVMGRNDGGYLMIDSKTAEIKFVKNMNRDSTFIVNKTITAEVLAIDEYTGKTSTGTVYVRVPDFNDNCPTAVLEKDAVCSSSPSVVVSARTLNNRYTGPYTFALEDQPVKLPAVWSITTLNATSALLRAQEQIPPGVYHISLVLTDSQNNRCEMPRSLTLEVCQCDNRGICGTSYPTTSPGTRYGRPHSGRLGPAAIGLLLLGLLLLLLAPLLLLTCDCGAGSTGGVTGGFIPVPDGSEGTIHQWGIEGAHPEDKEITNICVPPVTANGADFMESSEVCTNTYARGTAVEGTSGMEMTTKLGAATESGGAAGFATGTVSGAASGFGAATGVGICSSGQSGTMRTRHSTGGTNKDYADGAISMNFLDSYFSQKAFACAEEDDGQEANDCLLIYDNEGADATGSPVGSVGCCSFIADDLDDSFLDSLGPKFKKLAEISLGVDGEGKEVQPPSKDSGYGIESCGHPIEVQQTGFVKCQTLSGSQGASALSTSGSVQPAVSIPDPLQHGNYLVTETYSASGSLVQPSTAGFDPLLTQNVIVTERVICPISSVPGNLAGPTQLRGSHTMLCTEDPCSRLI
row,Compound,binding (percent of control)
1,Cc1ccc(NC(=O)CN2CCc3ccccc3C2)cc1,95.1% (inactive)
2,CCOc1ccc(NS(=O)(=O)c2ccc(C(=O)NCC3CCCO3)cc2)cc1 (stereo unspecified),100% (inactive)
3,O=S1(=O)CCN(C2CCCCCCCCCCC2)CC1,96.7% (inactive)
4,COc1cccc(C(=O)Nc2nnc(S(=O)(=O)N3CCCCC3)s2)c1,99.3% (inactive)
5,CCOc1ccc(/C=C2\SC(=S)N(NC(=O)c3ccncc3)C2=O)cc1OC,106% (inactive)
6,COc1ccc(CCNC(=O)CN(c2ccccc2)S(=O)(=O)c2ccccc2)cc1,97.8% (inactive)
7,Cc1ccc(S(=O)(=O)/N=C2\C=C(NS(=O)(=O)c3ccc(C)cc3)C(=O)c3ccccc32)cc1,97.2% (inactive)
8,COCOCCn1cc(CN2CCS(=O)(=O)N(Cc3ccc(-c4cccc(N(C)C)c4)cc3)C(CC(C)C)C2=O)nn1 (stereo unspecified),101% (inactive)
9,FC(F)(F)C1CCCN(c2nsc3ccccc23)C1 (stereo unspecified),59.3% (active)
10,CCOC(=O)c1cc(-c2sc(NC(=O)c3ccccc3)nc2C)n(CCO)n1,96.7% (inactive)
11,COc1ccccc1NC(=O)C(CC(=O)O)Cc1cc(C)cc(C)c1 (stereo unspecified),96.8% (inactive)
12,CCOC(=O)C1CCN(C(=O)/C=C/c2cc(OC)c(OC)c(OC)c2)CC1,101% (inactive)
13,O=C(NC(Cc1ccccc1)C(=O)N1CCCC(C(F)(F)F)C1)c1ccccc1 (stereo unspecified),93.4% (inactive)
14,Cc1ccc(C(=O)N2CCCc3ccccc32)c(Cl)c1,104% (inactive)
15,O=C1CCC(C(=O)N2CCCCO2)CN1Cc1cccc(C(F)(F)F)c1 (stereo unspecified),90.7% (active)
16,Cc1ccc(S(=O)(=O)N2CCCCC2)cc1NC(=O)c1cccnc1,103% (inactive)
17,Cc1cc(C)n(-c2ccc3nncn3n2)n1,99% (inactive)
18,Cc1ccc(NC(=O)c2cc3ccccc3o2)cc1,110% (inactive)
19,Cc1ccc(NC(=O)N2CCSc3ccccc32)cc1,63% (active)
20,COc1ccc(NC(=O)CCCC(=O)c2ccccc2)cc1,72.9% (active)
21,COc1cc(-c2nnn(CC(=O)NCc3ccccc3)n2)cc(OC)c1OC,89.3% (inactive)
22,COc1cccc(OC)c1C(=O)Nc1sc2c(c1C(N)=O)CCCC2,109% (inactive)
23,O=C(NNC(=O)c1cccnc1)Nc1ccccc1,103% (inactive)
24,CC(C)CNS(=O)(=O)c1ccc(C(=O)Nc2ccc3c(c2)OCO3)cc1,85.2% (inactive)
25,COc1cccc(/C=N\Nc2nncc(-c3ccccc3)n2)c1,90.1% (active)
26,COC(=O)c1ccc(/C=N/NC(=O)C(=O)N2CCCCCC2)cc1,102% (inactive)
